The source of these data is PubChem BioAssay AID588442 (The Scripps Research Institute Molecular Screening Center, 2011).

Structures are written as SMILES. Measured potencies and affinities stand elsewhere. Some compounds were tested as several samples or in several runs, with calls that do not always agree. A number with no mark means an inactive call.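 Rule for the calls: active = EC50 of 10 µM or lower; inactive = EC50 above 10 µM or not measured.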

This experiment in a line: optical interference in Abeta FP readout, dose response, artefact control for IDE activator project, biochemical, fluorescence polarization (AID 588442). Particulars: FP artifact counterscreen, fluorescein-Abeta, no enzyme activity.

Turning to `C[n+]1c2cc(N)ccc2cc2ccc(N)cc21`, the EC50 is greater than 54.7 µM.
